Experimental findings from PubChem BioAssay (EPA / NIEHS) are described below.

In test [1] the target is Transcription factor E2F1 (Homo sapiens) (UniProt Q01094). The experiment in a line: ATG_E2F_CIS: Attagene CIS-FACTORIAL HepG2 Assay for human E2F Transcription Factor 1 (AID 2282935). Particulars: HepG2 Attagene cis-reporter, E2F reporter RNA transcripts; actives raise or lower the signal. A digest of the protocol: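 Transient MRTU transfection of HepG2; 24 h compound exposure; RNA → oligo(dT) RT → PCR → FAM label → HpaI cut → CE fluorescence. Gain/loss of signal fit against DMSO.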
Chain of Transcription factor E2F1 (Homo sapiens) (Q01094 whole entry, looked up): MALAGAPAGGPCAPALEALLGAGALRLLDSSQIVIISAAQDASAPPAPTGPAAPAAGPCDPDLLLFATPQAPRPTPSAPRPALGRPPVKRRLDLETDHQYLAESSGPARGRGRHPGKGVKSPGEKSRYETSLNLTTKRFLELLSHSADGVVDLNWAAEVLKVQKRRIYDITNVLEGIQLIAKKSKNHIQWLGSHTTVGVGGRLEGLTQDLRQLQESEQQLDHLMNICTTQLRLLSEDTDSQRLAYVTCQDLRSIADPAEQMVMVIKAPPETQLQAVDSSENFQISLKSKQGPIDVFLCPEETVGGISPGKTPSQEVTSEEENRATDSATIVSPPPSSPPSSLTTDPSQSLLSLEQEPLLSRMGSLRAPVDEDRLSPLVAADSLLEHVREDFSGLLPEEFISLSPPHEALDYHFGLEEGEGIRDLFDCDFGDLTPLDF

The nature of test [2]: ATG_E_Box_CIS: Attagene CIS-FACTORIAL HepG2 Assay for human Enhancer Box (E-box) (AID 2282936). Particulars: HepG2 E-box cis-reporter transcription, actives raise or lower the signal. In a few lines: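 Transiently transfected HepG2, endogenous TF-driven reporters, 24 h dosing. Readout: RT-PCR plus capillary electrophoresis of fluorescent reporter fragments. Gain or loss of signal fitted bidirectionally against DMSO baseline.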

Test [3] can be described thus: ATG_M_61_CIS: Attagene CIS-FACTORIAL HepG2 Assay for M61 Transcription Factor (Internal Marker) (AID 2282937). Particulars: HepG2 Attagene CIS-FACTORIAL M61 internal marker reporter; actives raise or lower the signal. A digest of the protocol:
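Endogenous transcription factor activity in HepG2 is read through transiently transfected cis-element reporter units. After 24 h dosing, RNA undergoes reverse transcription, PCR and primer extension with 6-FAM before capillary electrophoresis; DMSO-referenced bidirectional fit.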

Test [4] can be described thus: ATG_EGR_CIS: Attagene CIS-FACTORIAL HepG2 Assay for human Early Growth Response 1 (EGR1) (AID 2282938). Particulars: HepG2 Attagene CIS-FACTORIAL EGR reporter mRNA; actives raise or lower the signal. In a few lines: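 Activity is taken as induction or loss of reporter mRNA versus DMSO, fitted bidirectionally. Transcripts from cis-regulated reporter units in transiently transfected HepG2 were measured after 24 h by RT-PCR with capillary electrophoresis.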

The nature of test [5]: ATG_M_19_CIS: Attagene CIS-FACTORIAL HepG2 Assay for M19 Transcription Factor (Internal Marker) (AID 2282939). Particulars: HepG2 Attagene CIS-FACTORIAL M19 internal marker reporter; actives raise or lower the signal. A digest of the protocol:
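Following a 24 h exposure, RNA from transfected HepG2 cells was reverse-transcribed, PCR-amplified with reporter-specific primers, end-labelled with 6-FAM and HpaI-digested before capillary separation. Values represent gain or loss versus DMSO.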

Test [6] can be described thus: ATG_ERE_CIS: Attagene CIS-FACTORIAL HepG2 Assay for Estrogen Response Element (ERE) (AID 2282940). Particulars: HepG2 ERE cis-reporter, Attagene RNA transcript; actives raise or lower the signal. In a few lines:
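HepG2, transient cis-reporter units, 24 h exposure. RNA isolated, oligo(dT) RT, reporter-specific PCR, FAM extension, HpaI cut, CE detection. Gain/loss-of-signal vs DMSO.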

Test [7] can be described thus: ATG_Ets_CIS: Attagene CIS-FACTORIAL HepG2 Assay for human Erythroblast Transformation Specific (ETS) (AID 2282941). Particulars: HepG2 ETS cis-reporter transcription, actives raise or lower the signal. A digest of the protocol: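 RT-PCR/capillary electrophoresis fluorescence read-out of reporter mRNA; HepG2 transient multi-reporter transfection; 24 h compound exposure; gain or loss of signal fitted bidirectionally relative to DMSO.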

The target in test [8] is Hepatocyte nuclear factor 3-beta (Homo sapiens) (UniProt Q9Y261). The experiment in a line: ATG_FoxA2_CIS: Attagene CIS-FACTORIAL HepG2 Assay for human Forkhead box A2 (FOXA2) (AID 2282942). Particulars: HepG2 cis-reporter transcription factor activity, 24 h; actives raise or lower the signal. A digest of the protocol:
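Reporter transcript induction is measured by fluorescence after capillary electrophoresis of RT-PCR products from HepG2 cells exposed 24 h. Cis-regulated reporter units report endogenous factor activity; curves fitted both directions against DMSO.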

A short description of test [9]: ATG_FoxO_CIS: Attagene CIS-FACTORIAL HepG2 Assay for human Forkhead box O (FoxO) (AID 2282943). Particulars: HepG2 Attagene cis-reporter, FoxO element, mRNA; actives raise or lower the signal. A digest of the protocol: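 Read-out: fluorescence of 6-FAM-labelled reporter cDNA fragments resolved by capillary electrophoresis. Transiently transfected HepG2 cells were dosed for 24 h; activity fitted in both directions relative to DMSO controls.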

A short description of test [10]: ATG_GATA_CIS: Attagene CIS-FACTORIAL HepG2 Assay for human GATA Binding Protein (AID 2282944). Particulars: HepG2 GATA cis-element reporter, Attagene multiplex mRNA; actives raise or lower the signal. A digest of the protocol:
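DMSO serves as negative control and baseline for bidirectional fitting of reporter mRNA changes. HepG2 cells bearing transiently transfected cis-promoter reporters were exposed 24 h; transcripts detected via RT-PCR and capillary electrophoresis.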

A short description of test [11]: ATG_GLI_CIS: Attagene CIS-FACTORIAL HepG2 Assay for human Zinc Finger Protein GLI1 (AID 2282945). Particulars: HepG2, Attagene cis-factorial reporter mRNA, GLI element; actives raise or lower the signal. In a few lines: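 Transiently transfected HepG2 cells report endogenous transcription factor activity via cis-element-driven reporter units. After 24 h compound exposure, reporter mRNA was measured by RT-PCR with capillary electrophoresis; bidirectional fitting against DMSO baseline.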

In test [12] the target is Bile acid receptor (Homo sapiens) (UniProt Q96RI1). The experiment in a line: ATG_IR1_CIS: Attagene CIS-FACTORIAL HepG2 Assay for human Nuclear Receptor Subfamily 1 Group H Member 4 (NR1H4), IR1 submotif (AID 2282946). Particulars: IR1 reporter transcription, actives raise or lower the signal. In a few lines:
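Fluorescence of capillary-separated, HpaI-digested RT-PCR reporter products gave IR1-element mRNA induction in HepG2 cells 24 h after dosing. Endogenous transcription factors drove the cis-regulated reporters; activity was fitted bidirectionally against DMSO.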

Test [13] can be described thus: ATG_ISRE_CIS: Attagene CIS-FACTORIAL HepG2 Assay for human Interferon Regulatory Factor 1 (IRF1) binding to an Interferon-Stimulated Response Element (ISRE) (AID 2282948). Particulars: HepG2 ISRE cis-reporter (Attagene), mRNA transcription readout; actives raise or lower the signal. A digest of the protocol:
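Read-out: fluorescent RT-PCR products resolved by capillary electrophoresis, reporting endogenous transcription factor activity via ISRE-driven reporter mRNA in transfected HepG2 cells dosed for 24 h; gain or loss fitted relative to DMSO.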

The nature of test [14]: ATG_M_32_CIS: Attagene CIS-FACTORIAL HepG2 Assay for M32 Transcription Factor (Internal Marker) (AID 2282949).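 Note: background control marker of the multiplexed CIS panel rather than a real target.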 Particulars: HepG2 Attagene cis-factorial M32 reporter, mRNA; actives raise or lower the signal. A digest of the protocol: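 Using DMSO as baseline, bidirectional curve fits were applied to reporter mRNA signals. These came from transiently transfected HepG2 cells exposed for 24 h, with RNA analysed by RT-PCR, FAM primer extension, HpaI digestion and CE.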

The nature of test [15]: ATG_M_06_CIS: Attagene CIS-FACTORIAL HepG2 Assay for M06 Transcription Factor (Internal Marker) (AID 2282950). Particulars: HepG2 Attagene CIS-FACTORIAL M06 internal marker reporter; actives raise or lower the signal. In a few lines:
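Fluorescence-labelled RT-PCR products from cis-promoter reporter units, cut with HpaI and resolved by capillary electrophoresis, give the signal. Cells are human HepG2, dosed for 24 h. Serves as background control, fitted relative to DMSO.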

Test [16] deals with Hypoxia-inducible factor 1-alpha (Homo sapiens) (UniProt Q16665). The experiment in a line: ATG_HIF1a_CIS: Attagene CIS-FACTORIAL HepG2 Assay for human Hypoxia Inducible Factor 1 (HIF1A) (AID 2282951). Particulars: HepG2 Attagene cis-factorial HIF1a reporter transcription; actives raise or lower the signal. A digest of the protocol: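 Fluorescence intensity of capillary-separated, 6-FAM-labelled reporter amplicons gives mRNA induction in HepG2 cells carrying transfected cis-promoter reporter units; cells exposed 24 h, responses fitted up or down from DMSO.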
Chain of Hypoxia-inducible factor 1-alpha (Homo sapiens) (Q16665 whole entry, looked up): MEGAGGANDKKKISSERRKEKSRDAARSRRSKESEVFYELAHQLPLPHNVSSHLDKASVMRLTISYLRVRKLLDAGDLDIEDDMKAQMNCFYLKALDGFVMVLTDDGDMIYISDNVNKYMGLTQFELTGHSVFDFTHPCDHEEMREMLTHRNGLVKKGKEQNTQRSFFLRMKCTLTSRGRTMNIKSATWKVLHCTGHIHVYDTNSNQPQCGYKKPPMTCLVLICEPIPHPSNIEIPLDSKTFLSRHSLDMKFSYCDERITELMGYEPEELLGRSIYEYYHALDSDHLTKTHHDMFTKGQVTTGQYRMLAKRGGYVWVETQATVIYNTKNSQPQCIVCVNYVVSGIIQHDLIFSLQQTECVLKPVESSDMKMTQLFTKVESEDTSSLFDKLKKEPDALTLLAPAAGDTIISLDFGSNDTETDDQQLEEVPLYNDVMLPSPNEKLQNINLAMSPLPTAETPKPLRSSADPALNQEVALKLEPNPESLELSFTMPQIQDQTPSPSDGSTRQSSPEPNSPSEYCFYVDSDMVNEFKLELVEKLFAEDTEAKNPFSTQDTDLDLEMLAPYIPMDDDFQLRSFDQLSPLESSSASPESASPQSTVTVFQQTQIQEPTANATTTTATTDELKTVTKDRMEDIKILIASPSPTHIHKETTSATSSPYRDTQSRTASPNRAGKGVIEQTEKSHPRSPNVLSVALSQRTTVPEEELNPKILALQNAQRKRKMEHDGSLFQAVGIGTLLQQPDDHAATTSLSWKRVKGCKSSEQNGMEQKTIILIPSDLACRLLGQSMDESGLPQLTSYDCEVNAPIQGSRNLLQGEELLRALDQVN

For test [17], the target named is Hepatocyte nuclear factor 6 (Homo sapiens) (UniProt Q9UBC0). The experiment in a line: ATG_HNF6_CIS: Attagene CIS-FACTORIAL HepG2 Assay for human Hepatocyte Nuclear Factor 6 (HNF6) (AID 2282952). Particulars: HepG2 Attagene cis-factorial HNF6 reporter transcription; actives raise or lower the signal. A digest of the protocol:
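First, HepG2 cells were transfected with the multiplexed cis reporter library and dosed with chemical for 24 h. Next, RNA was reverse-transcribed, PCR-amplified and fluorescently labelled. Finally, HpaI-digested fragments were read by capillary electrophoresis.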

Test [18] in a line: ATG_MRE_CIS: Attagene CIS-FACTORIAL HepG2 Assay for human Metal Responsive Element (MRE) (AID 2282954). Particulars: HepG2 MRE cis-reporter transcription, Attagene multiplex; actives raise or lower the signal. A digest of the protocol: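 RT-PCR/capillary electrophoresis readout of reporter mRNA, 24 h post-dosing, in HepG2 cells transfected with multiplexed cis-regulated reporter constructs. Gain or loss of signal fitted bidirectionally against DMSO baseline.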

Test [19] has as its target Heat shock factor protein 1 (Homo sapiens) (UniProt Q00613). The experiment in a line: ATG_HSE_CIS: Attagene CIS-FACTORIAL HepG2 Assay for human Heat Shock Transcription Factor 1 (HSE) (AID 2282953). Particulars: HepG2 HSE cis-reporter, Attagene RNA transcription; actives raise or lower the signal. In a few lines:
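After a 24 h incubation with test chemical, transfected HepG2 cells were harvested for RNA; reporter transcripts were measured by RT-PCR and capillary electrophoresis. Values reflect gain or loss of signal relative to DMSO.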

The source made the active and inactive calls. Rule for the calls: active = hit-call score of the fitted dose curve at least 0.9, where 1 is the maximum; inactive = score below 0.9.

Chain of Hepatocyte nuclear factor 6 (Homo sapiens) (Q9UBC0 whole entry, looked up, the tested form may be a part): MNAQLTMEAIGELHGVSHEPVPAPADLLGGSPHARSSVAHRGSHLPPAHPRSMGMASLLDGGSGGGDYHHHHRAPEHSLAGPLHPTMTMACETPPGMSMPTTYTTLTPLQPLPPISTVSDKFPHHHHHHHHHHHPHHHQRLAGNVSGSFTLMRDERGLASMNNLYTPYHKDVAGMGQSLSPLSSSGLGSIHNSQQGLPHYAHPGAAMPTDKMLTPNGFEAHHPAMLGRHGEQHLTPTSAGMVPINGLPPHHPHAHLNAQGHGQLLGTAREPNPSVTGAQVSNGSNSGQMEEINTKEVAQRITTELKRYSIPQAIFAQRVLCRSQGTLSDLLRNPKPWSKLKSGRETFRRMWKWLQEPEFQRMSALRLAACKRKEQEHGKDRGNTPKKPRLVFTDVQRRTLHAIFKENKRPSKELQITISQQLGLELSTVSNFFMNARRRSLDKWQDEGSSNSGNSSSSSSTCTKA
Chain of Bile acid receptor (Homo sapiens) (Q96RI1 whole entry, looked up): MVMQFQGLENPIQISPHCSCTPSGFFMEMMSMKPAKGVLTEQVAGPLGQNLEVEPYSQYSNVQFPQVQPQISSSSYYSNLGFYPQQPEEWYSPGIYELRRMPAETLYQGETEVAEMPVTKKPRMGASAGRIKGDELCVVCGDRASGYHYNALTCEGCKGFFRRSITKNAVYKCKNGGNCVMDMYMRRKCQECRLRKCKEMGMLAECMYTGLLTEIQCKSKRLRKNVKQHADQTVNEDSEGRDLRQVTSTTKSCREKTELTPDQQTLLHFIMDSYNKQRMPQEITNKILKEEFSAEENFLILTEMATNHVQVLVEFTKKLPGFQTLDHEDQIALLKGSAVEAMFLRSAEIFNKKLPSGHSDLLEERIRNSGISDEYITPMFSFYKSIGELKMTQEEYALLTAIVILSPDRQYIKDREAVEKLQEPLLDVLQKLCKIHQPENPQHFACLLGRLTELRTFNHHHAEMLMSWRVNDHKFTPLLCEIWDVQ
Chain of Hepatocyte nuclear factor 3-beta (Homo sapiens) (Q9Y261 whole entry, looked up): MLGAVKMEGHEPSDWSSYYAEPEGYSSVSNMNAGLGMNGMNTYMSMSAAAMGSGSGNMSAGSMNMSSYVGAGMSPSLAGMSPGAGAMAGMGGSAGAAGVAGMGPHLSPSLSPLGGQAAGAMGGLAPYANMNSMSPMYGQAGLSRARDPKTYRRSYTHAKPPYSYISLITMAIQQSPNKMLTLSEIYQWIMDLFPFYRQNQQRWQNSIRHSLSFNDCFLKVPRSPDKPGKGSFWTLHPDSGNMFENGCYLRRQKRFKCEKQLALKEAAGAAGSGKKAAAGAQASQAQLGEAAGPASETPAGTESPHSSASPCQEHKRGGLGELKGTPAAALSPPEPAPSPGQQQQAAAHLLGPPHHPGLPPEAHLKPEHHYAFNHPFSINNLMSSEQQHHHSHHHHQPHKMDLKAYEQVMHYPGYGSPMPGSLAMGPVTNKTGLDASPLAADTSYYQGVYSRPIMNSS
Chain of Heat shock factor protein 1 (Homo sapiens) (Q00613 whole entry, looked up): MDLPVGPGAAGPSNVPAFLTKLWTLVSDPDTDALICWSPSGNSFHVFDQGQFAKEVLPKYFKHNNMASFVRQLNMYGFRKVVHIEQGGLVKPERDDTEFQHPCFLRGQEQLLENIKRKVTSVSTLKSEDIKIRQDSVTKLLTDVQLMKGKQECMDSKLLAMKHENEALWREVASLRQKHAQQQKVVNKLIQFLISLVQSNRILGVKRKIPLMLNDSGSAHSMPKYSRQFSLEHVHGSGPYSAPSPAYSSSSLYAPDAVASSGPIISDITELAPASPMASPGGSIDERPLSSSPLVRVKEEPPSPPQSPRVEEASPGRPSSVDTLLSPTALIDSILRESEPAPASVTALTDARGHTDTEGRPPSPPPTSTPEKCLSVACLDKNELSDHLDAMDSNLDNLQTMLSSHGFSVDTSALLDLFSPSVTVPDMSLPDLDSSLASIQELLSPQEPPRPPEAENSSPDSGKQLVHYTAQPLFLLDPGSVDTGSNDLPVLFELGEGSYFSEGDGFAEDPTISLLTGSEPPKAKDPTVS

In the case of `COCc1cnc(C2=NC(C)(C(C)C)C(=O)N2)c(C(=O)O)c1` (stereo unspecified), the molecule was called inactive in test [1], in [2], in test [3], in [4], in test [5] and in test [6]. Besides, the molecule was called inactive in test [7], in [8], in [9], in [10], in [11] and in test [12]. Moreover, the call in test [13], in test [14], in test [15], in test [16] and in test [17] was inactive.
With `CCOc1nc(C(Cl)(Cl)Cl)ns1`, the result in test [1], in test [2], in [3], in test [4], in test [5] and in test [6] was inactive. In addition, the result in test [7], in [8], in [9], in test [10], in test [11] and in test [13] was inactive. The outcome in [14], in test [15], in test [16], in [17] and in test [18] was inactive.
In the case of `COP(=S)(OC)SCn1nnc2ccccc2c1=O`, the result in test [1], in test [2], in test [3], in test [5], in test [6] and in test [7] was inactive. For the same molecule, the outcome in [8], in test [9], in test [10], in [11], in [13] and in test [14] was inactive. Further, the call in test [15], in [16], in test [17] and in test [19] was inactive. Further, the results for the AC50 in test [4] and in test [18] were 23.7 µM (active) and 17.3 µM (active), respectively.
Turning to `CCCCC(O)(Cn1cncn1)c1ccc(Cl)cc1Cl` (stereo unspecified), the molecule was classed as inactive in [1], in test [3], in [5], in test [7], in test [8] and in test [9]. The call in test [10], in test [11], in test [13], in [14], in test [15] and in test [16] was inactive. Further, the concentration at half-maximal activity (AC50) (as a rule, the concentration at which the activity in the assay is half-maximal) in [2] is 50 µM (active); in [4] it was 50 µM (active); in [6] it was 12.6 µM (active); in test [12], 91.3 µM (active); in [17] it was 88.4 µM (active); in test [18], 61.5 µM (active).
As to `CCN(CC)C(=O)C(C)Oc1cccc2ccccc12` (stereo unspecified), the call in test [1], in [2], in [4], in [5], in test [7] and in [8] was inactive. In addition, the result in [9], in test [10], in test [11], in test [12], in [13] and in test [14] was inactive. In addition, the outcome in test [15] and in test [17] was inactive. Further, the AC50 in [6] is 25.2 µM (active); in [16], 23.6 µM (active).
